Assay outcomes as filed in PubChem.
Furin inh: inhibitors of human furin | P09958 | purified furin, fluorogenic substrate cleavage | inhibition, % at 20 µM or 30 µM | 220,000 compounds, 0.061% hits; in the data active = inhibition above about 25%
EP2 antag: EP2 receptor (human) inhibition; P43116; C6 glioma cells expressing human EP2, cAMP TR-FRET; cells stimulated with saturating PGE2; inhibition, % at 25 µM; 260,000 compounds, 0.52% hits;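 active = percent inhibition above 40 after rounding to a whole number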;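 note: rat C6 glioma host cells with rolipram phosphodiesterase inhibitor present; the protocol text gives 20 µM as final concentration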
p47phox inh: p47phox (human) inhibition; inhibition, % at 24.7 µM; AID 1274; p47phox/p22phox peptide binding, fluorescence polarization, 2 h; 220,000 compounds, 0.53% hits;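 active = inhibition above about 30%, limit read from the data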;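 note: 0% = p47phox with labelled peptide and 100% = labelled peptide alone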
Target sequence (P14598 whole entry, looked up): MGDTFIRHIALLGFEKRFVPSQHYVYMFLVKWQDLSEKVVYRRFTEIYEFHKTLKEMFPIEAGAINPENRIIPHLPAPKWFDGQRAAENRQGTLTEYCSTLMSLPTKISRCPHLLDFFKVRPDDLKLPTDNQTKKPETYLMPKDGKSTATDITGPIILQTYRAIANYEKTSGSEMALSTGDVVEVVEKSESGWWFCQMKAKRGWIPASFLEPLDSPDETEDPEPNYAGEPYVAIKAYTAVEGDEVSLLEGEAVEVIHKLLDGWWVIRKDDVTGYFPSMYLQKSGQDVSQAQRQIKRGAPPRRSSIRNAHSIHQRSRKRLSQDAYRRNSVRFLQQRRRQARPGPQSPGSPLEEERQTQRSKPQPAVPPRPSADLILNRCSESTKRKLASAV
EP2 modulator: EP2 receptor (human) modulation | EP2-expressing cells, cAMP HTRF FRET, PGE2 co-stimulation | induction, % at 25 µM | 260,000 compounds, 0.83% hits | AID 940;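 active = compounds whose cAMP rise, as percent of the full-agonist control response, exceeds 60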;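 note: rat C6 glioma line stably carrying human EP2 under a CMV promoter; the protocol text gives 20 µM as final concentration; 100% = response of wells given 1 µM PGE2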
HSV augment: HSV replication enhancement | maximum fold increase | HSV replication augmentation in cells, fold increase | 220,000 compounds, 0.005% hits; in the data active = maximum fold increase above about 1.5; tested in PC3 cells
Wee1 stabilizer: human Wee1 degradation inhibition, primary screen; P30291; 220,000 compounds, 1.2% hits; HeLa Luc-Wee1K328M stability, luciferase luminescence; 100% = proteasome inhibitor MG132 effect; reporter increase, % at 5 µM; AID 1321;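 active = activation above the mean of all tested compounds plus 3 SD, set per screening run, cut at about 8.8% in these data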;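 note: cells exposed to compound for 20 h before luminescence read; 0% = DMSO alone and 100% = MG132 at 30 µM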
* marks the source's active call; other numbers are inactive results; i = inactive; ? = inconclusive; nt = no result shown; ! = not confirmed by another sample. Sampled rows, rich in hits. Any-hit rate of the full collection: about 2.8%.

SMILES	Furin inh	EP2 antag	p47phox inh	EP2 modulator	HSV augment	Wee1 stabilizer
CC(C)N1C(=O)C2C(C(=O)NCc3ccccc3)C3(C)C=CC2(O3)C1C(=O)NC(C)(C)C (centres undefined)	nt	4.9	nt	-30.9	nt	nt
COc1ccc(Nc2nc3c(C)cccn3c(=O)c2C=NCc2ccccc2)cc1	-7.9	3.4	1.2	64.3*	i	-3.3
CC(C)CC(=O)Nc1ccc2ccccc2c1	-17.3	7.3	91.2*!	-11.9	i	8.7
OC1C2CN3CCN(C2)CC1(Cc1ccccc1)C3 (centres undefined)	30.0*	-1.5	-6.1	-7.5	i	-0.6
CC(=O)c1ccc(N2CCN(CC(=O)Nc3ccccc3Br)CC2)cc1	nt	18.3	nt	-15.4	nt	nt
S=c1[nH]nc(NCCCN2CCOCC2)s1	-9.7	8.0	77.7*	-19.1	i	-0.2
CO[C@@]1(NC(=O)Cc2cccs2)C(=O)N2C(C(=O)O)=C(COC(N)=O)CS[C@@H]21	-10.1	12.2	-11.3	8.5	i	10.0*
CNC(=O)OCc1cccc(COC(=O)NC)n1	-16.7	3.7	39.1*	-4.6	i	-0.1
NC(=O)CCS(=O)(=O)c1ccc(Cl)cc1	-0.7	10.5	5.6	-13.5	i	10.3*
CC1(C)CC(=O)C(C(C2=C(O)CC(C)(C)CC2=O)c2ccc(Br)s2)C(=O)C1 (centres undefined)	-17.3	51.0*	-2.1	-78.2	i	-1.7
O=c1oc2cc(O)c(Cl)cc2c2ccccc12	-1.0	28.5	-6.9	61.4*	i	1.2
c1ccc(CCN2CCC(n3cnc4cccnc43)CC2)cc1	nt	nt	nt	-32.6	nt	nt
O=C(CSc1nc2ccccc2s1)c1sc2sc3ccccc3[n+]2c1O	nt	65.6*	nt	-4.0	nt	nt
COc1ccc(CNC(=O)c2ccc(=O)oc2)cc1OC	18.8	6.8	5.2	-13.6	i	9.4*
COc1cc2c(cc1NC(=S)NC(=O)/C=C/c1ccc(OC)c(OC)c1)oc1ccccc12	-5.3	3.7	36.7*	-7.6	i	0.5
COCCCNC(=O)C1CCN(S(=O)(=O)c2cc(OC)ccc2OC)CC1	nt	9.6	nt	-37.0	nt	nt
COc1ccc([C@H]2CN(Cc3ccccc3)C[C@@H]2NC(=O)C(C)C)cc1OC	nt	5.8	nt	8.6	nt	nt
N[C@@H](CCC(=O)N[C@H](CSN=O)C(=O)NCC(=O)O)C(=O)O	nt	16.8	nt	10.4	nt	nt
CC(C(=O)N1c2ccccc2Sc2ccccc21)n1nnc(-c2ccc(N3CCOCC3)cc2)n1 (centres undefined)	nt	17.9	nt	27.1	nt	nt
COc1cc(/C=N/NC(=O)c2cc(C)oc2C)ccc1O	-13.6	8.3	36.9*	-35.5	i	5.8
C=CCOC(=O)c1cc(-c2ccc(/C=C3\C(=O)NC(=O)C(C#N)=C3C)o2)ccc1Cl	3.9	8.1	39.2*	-31.2	nt	-1.5
CCCCOC(=O)C(C)Nc1n[nH]c(=S)[nH]c1=O (centres undefined)	-31.1	36.0	-4.7	6.5	i	1.6
CSc1nc(C)cc(Nc2ccc(O)c(CN3CCOCC3)c2)n1	nt	44.1*	nt	5.9	nt	nt
C/C=C(/C)C(=O)Nc1cccc(C2=NOC3(C2)C[C@H](C(N)=O)N(C(=O)c2ccc(Cl)cc2)C3)c1 (some centres undefined)	-19.6	9.8	42.3*	-19.2	i	nt
N#CC(C#N)=C1NC2(CCCCC2)Cc2ccccc21	-15.8	7.6	-8.7	21.6	i	1.3
SMILES	Furin inh	EP2 antag	p47phox inh	EP2 modulator	HSV augment	Wee1 stabilizer
CCC(C)Sc1nc2c(c(=O)n(C)c(=O)n2C)n1Cc1ccc(Cl)cc1 (centres undefined)	nt	7.0	nt	70.3*	nt	nt
CCOC(=O)C1=NN(C(=O)c2ccccc2)C(O)(c2ccc(C)cc2)C1 (centres undefined)	-1.0	4.0	-2.0	-6.1	?	15.3*
COc1ccc(-c2c(C)nn3c(NCC(C)(C)CN(C)C)cc(C)nc23)cc1	nt	7.0	nt	16.6	nt	nt
COc1ccc(C(=O)NCC(=O)OCC(=O)c2cc(OC)c(OC)c(OC)c2)cc1OC	-17.1	6.0	2.6	-30.1	i	-2.8
N#Cc1c(NC(=O)CSc2ncccn2)oc(-c2ccccc2)c1-c1ccccc1	-17.2	8.3	nt	nt	i	0.2
CCc1[nH]nc2c1C(c1ccsc1)C(C#N)=C(N)O2 (centres undefined)	-5.7	11.1	-12.1	12.6	i	-0.5
CCn1ncc(C(=O)N2CCN(Cc3ccccc3F)C[C@@H]2C(C)C)c1C	nt	nt	nt	-35.8	nt	nt
Cc1nc(C/C(=N\Nc2ccccc2)c2ccc(O)cc2O)cs1	-4.6	3.3	-4.8	64.3*	i	1.5
CSc1ccccc1C(=O)NC1CCCC1	-16.1	8.7	0.4	1.0	i	8.9*
CCCC(=O)N1CCCC(c2nc3c(nnn3Cc3cc(C)ccc3C)c(=O)[nH]2)C1 (centres undefined)	nt	15.1	nt	63.6*	nt	nt
COC(=O)C1C(=O)C2=C(CC1C)Nc1ccccc1NC2c1ccccc1C (centres undefined)	nt	9.8	nt	13.9	nt	nt
Cc1cc(-c2ccc(Cl)cc2)c(C#N)c(N)n1	-8.7	50.6*	-49.4	13.6	i	2.8
CC1=NOC(=O)/C1=C/c1ccc(O)cc1	-31.2	8.0	-9.2	18.4	i	-4.2
CCn1c(SCC(=O)NC(=O)NCc2ccco2)nc2sc(C)c(C)c2c1=O	-11.1	nt	-23.5	-11.4	nt	9.8*
COc1ccc(N2CCN(C(=O)CN(c3cccc(OC)c3)S(C)(=O)=O)CC2)cc1	nt	11.0	nt	-18.2	nt	nt
c1ccc(-c2cc(-c3nnc4n3N=C(c3ccc5ccccc5c3)CS4)[nH]n2)cc1	-9.7	4.8	45.2*	16.7	i	1.6
C=C(C)Cn1c(SCC)nc2ccccc2c1=O	-22.0	14.7	-3.7	56.5	i	-0.8
CC1=C(C)CC(C(=O)Nc2cccc([N+](=O)[O-])c2)C(C(=O)O)C1 (centres undefined)	-11.0	9.9	-4.7	34.0	i	0.6
Cc1ccc(Cc2nc(-c3ccncc3)no2)cc1	-13.1	6.4	-6.4	-55.2	i	9.7*
CC[C@H](Cn1nc(-c2cccs2)ccc1=O)NC(=O)CCn1nnc2ccccc21	nt	nt	nt	-9.4	nt	nt
Cc1ccc(S(=O)(=O)NCCC(=O)OCC(=O)Nc2ccccc2Cl)cc1	-4.5	9.6	33.0*	-9.1	i	-0.3
Cn1c(N2CCC(C(=O)Nc3ccc4c(c3)OCCO4)CC2)nc2ccccc21	nt	0.9	nt	-22.6	nt	nt
C[N@@+]1(CC[N@+]2(C)CCC[C@@H]2c2cccnc2)CCC[C@@H]1c1cccnc1	nt	47.3*	nt	25.5	nt	nt
CCOc1ccc2[nH]c(=O)c(CN(Cc3ccco3)C(=O)Nc3ccccc3Cl)cc2c1	nt	8.2	nt	-25.2	nt	nt
CCN1CCCC1CN(Cc1cc2ccc(C)cc2[nH]c1=O)C(=O)Nc1ccccc1Cl (centres undefined)	nt	9.0	nt	-33.5	nt	nt
O=C(COC(=O)c1ccccn1)Nc1ccc(Cl)c(Cl)c1	nt	20.2	nt	-62.2	nt	nt
COc1ccc(-c2cc(C(=O)O)nc3ccc4ccccc4c23)cc1OC	-24.4	7.3	-8.3	-22.3	i	-3.3
CCC(=O)Nc1nc2c(Cl)c(Cl)ccc2s1	nt	66.8*	nt	-76.7	nt	nt
O=C(NCCc1ccccc1)c1ccc(Cl)c([N+](=O)[O-])c1	-17.8	10.6	-9.1	-15.3	i	9.4*
